Screening results (PubChem BioAssay)
Shown are actives, neighbours in structure and some others; about 4.4% of the full set was active somewhere.
PfHsp90 set2: reduces growth (ATP signal) of yeast expressing P. falciparum Hsp90; S. cerevisiae expressing PfHsp90, BacTiter-Glo ATP, 48 h; yeast lacking PDR1 and PDR3 efflux regulators; inhibition, % at 9.4 µM; hit rate 0.32% among 310,000; AID 504621;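 active = every replicate shows inhibition above about 80%, whatever the replicate mean, limit read from the data; inconclusive = mean inhibition reaches the set limit but some replicate falls short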;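 also: 0% = DMSO neutral controls and 100% = 20 µM radicicol positive controls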
TIM10 inh: TIM10 yeast growth inhibition. S. cerevisiae TIM10 strain growth, BacTiter-Glo luminescence, 24 h. inhibition, % at 10 µM. hit rate 1.4% among 330,000;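 active = inhibition of 40% or more at the single tested concentration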;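 also: wild-type TIM10 isogenic control strain grown at permissive 25 °C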
tim10-1 inh: tim10-1 yeast growth inhibition; S. cerevisiae tim10-1 ts strain growth, BacTiter-Glo, 24 h; hit rate 2.2% among 330,000; inhibition, % at 20 µM; AID 463190;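 active = inhibition of at least 40%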;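 also: mutant grown at 25 °C; 0% = DMSO wells with yeast and 100% = wells holding no yeast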
SKKanGAS inh: SKKanGAS growth inhibition; S. pyogenes SKKanGAS, kanamycin growth, BacTiter-Glo, 6 h; hit rate 1.3% among 300,000; inhibition, % at 7.5 µM;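 active = mean replicate score, as percent of positive control median, at least 50; inconclusive = mean below 50 but one replicate at or above 50; inactive = mean and every replicate below 50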;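 also: strain carries kanamycin resistance gene driven by streptokinase promoter and grows in 40 µg/ml kanamycin; loss of luminescence reflects streptokinase promoter inhibition or plain growth inhibition; 0% = median of DMSO wells and 100% = positive control at its reference dose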
tim23-1 inh: tim23-1 yeast growth inhibition; S. cerevisiae tim23-1 growth, BacTiter-Glo luminescence, 24 h; hit rate 1.3% among 330,000; inhibition, % at 20 µM; AID 463212;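 active = growth inhibition of the mutant yeast at or above 50%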;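 also: temperature-sensitive mutant grown at 25 °C; plate controls were DMSO-treated mutant yeast for no effect and medium wells lacking yeast for full effect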
tim10-1 confirm: confirmation of tim10-1 mutant yeast growth inhibitors. shares compounds with tim10-1 inh. S. cerevisiae tim10-1 ts strain growth, BacTiter-Glo, 24 h. inhibition, % at 20 µM. hit rate 56% among 7,400. AID 463213;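 active = inhibition of yeast growth at or above a set limit in either of two repeat tests at 20 µM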;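 also: tim10-1 mutant grown at permissive 25 °C to find synthetic lethal compounds; 0% = DMSO yeast wells and 100% = medium wells without yeast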
An asterisk follows results filed as active; u = inconclusive; x = no result given.

SMILES	PfHsp90 set2	TIM10 inh	tim10-1 inh	SKKanGAS inh	tim23-1 inh	tim10-1 confirm
COc1ccc2nc3n(c(=O)c2c1)-c1cc(Cl)ccc1C(=O)NC3Cc1ccccc1 (stereo not drawn)	x	6	13	x	14	x
CCN(CC)C(=O)Oc1ccc2c(=O)c(-c3ccccc3)coc2c1	11	25	54*	-4	21	41*
O=C(NCc1nc2ccccc2[nH]1)c1cc2ccccc2oc1=O	21	24	41*	-5	6	21
O=c1c2ccccc2nc(SCc2cn3ccsc3n2)n1-c1ccc(F)cc1	-3	18	43*	4	32	19
O=C(Nc1ccccc1)OCC1COC(c2ccccc2)(c2ccccc2)O1 (stereo not drawn)	3	x	x	x	x	x
CCCOC(=O)c1ccc(Oc2c(-c3ccc(O)cc3O)n[nH]c2C)cc1	-40	21	55*	55*	-111	9
Cc1cc(C)n(S(=O)(=O)c2ccc(C(C)(C)C)cc2)n1	x	0	43*	-10	28	38*
O=C(CS(=O)(=O)c1ccccc1)c1cc2ccccc2oc1=O	-5	17	42*	-5	50	1
CCCCn1c(N)c(N(CC(C)C)C(=O)C(C)SCc2nc3sc(C)c(C)c3c(=O)[nH]2)c(=O)[nH]c1=O (stereo not drawn)	0	18	13	0	18	x
CC(=O)c1cccc(NC(=O)COC(=O)CCC(=O)c2cccs2)c1	x	-2	16	x	23	x
O=C(NC(=S)Nc1ccc(N2CCOCC2)cc1)c1ccccc1	10	6	28	9	-1	x
O=C(CCl)NC(=O)NC12CC3CC(CC(C3)C1)C2	16	x	x	0	x	x
Cc1cc2c(cc1C)C(c1cc(Br)ccc1F)CC(=O)N2 (stereo not drawn)	22	9	45*	0	25	28
COc1ccc(C(=O)/C=C2\Sc3ccccc3N2C)cc1	10	11	13	-8	40	x
CC(C)C[C@H]1CN=C(Nc2ccccc2)N1CC1CCCC1	-12	-8	-15	0	-12	x
COc1ccc(C)cc1NS(=O)(=O)c1ccc(-c2cnc(C3CC3)o2)cc1	-33	-21	43*	5	37	2
O=C(c1cc(S(=O)(=O)N2CCOCC2)ccc1F)N1CCc2ccccc21	x	17	11	x	23	x
Cc1cc2nnc(SCc3ccc4c(c3)OCO4)n2c2ccccc12	-23	x	x	x	x	x
COc1ccc(NC(=O)c2cn(CCC#N)nc2-c2cccs2)cc1	-20	36	41*	-9	28	25
CCN(C(=O)COC(=O)C1CCC(C(C)(C)C)CC1)c1c(N)n(Cc2ccccc2)c(=O)[nH]c1=O (stereo not drawn)	-1	x	x	x	x	x
COc1ccc(OC)c(/C=C/C(=O)OCC(=O)NCc2ccccc2)c1	-4	10	9	x	31	x
O=C1CN(Cc2ccccc2)C(=NCc2ccco2)S1	6	4	45*	-5	34	20
COc1ccc(CC(=O)Nc2nc(-c3ccc(F)c(F)c3)cs2)cc1	-49	33	12	12	26	x
CCCC(=O)Oc1c(S(=O)(=O)c2ccc(C)cc2)c(C)nn1C(C)(C)C	3	13	12	-2	42	x
CCn1c(C)c(C(C)=O)c(N2CCN(c3cccc(Cl)c3)CC2)nc1=S	-20	9	44*	-10	13	16
SMILES	PfHsp90 set2	TIM10 inh	tim10-1 inh	SKKanGAS inh	tim23-1 inh	tim10-1 confirm
O=C(CSc1n[nH]c(-c2ccco2)n1)N1c2ccccc2Sc2ccccc21	x	6	46*	-7	28	24
C[C@H](NC(=O)c1ccccc1)C(=O)Nc1nc(-c2ccccn2)cs1	-44	-10	15	19	17	x
Cc1ccc(-c2cc(-c3ccccc3Cl)c(C#N)c(N)n2)o1	1	34	41*	16	48	25
CCC(=O)Nc1nc2ccc3nc(C)sc3c2s1	14	23	48*	-4	21	23
Cc1cccc(C)c1NC(=O)c1nc(S(=O)(=O)Cc2ccccc2)ncc1Cl	-27	6	36	-11	43	x
COCCCNc1c2c3c(cccc3[nH]c1=O)C(=O)c1ccccc1-2	21	31	41*	x	16	23
O=C(Nc1ccc(Cl)cc1Cl)c1ccc2ncsc2c1	14	17	-1	1	29	x
